PubChem BioAssay (NCATS)
Inconclusive results are not listed. Active and inactive are the calls of the source. Calls follow the shape of the dose curve; as a rule, active = well fitted curve in either direction with a large enough effect (not every such curve was filed as active); inconclusive = small, poorly fitted or top-dose-only effect, or another doubt; inactive = flat fitted curve, though single readings scatter.

Assay: AP1 Signaling Pathway (AID 357);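 also: ME-180 reporter cells stimulated with EGF at its EC50 level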
Conditions: ME-180 (cervical carcinoma) AP-1-bla reporter, EGF-induced, beta-lactamase ratio, 5 h; at 17.2 µM (top of the series) unless noted
Method in brief: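 Cells are seeded overnight, exposed to compound titrations and an EC50 level of EGF for 5 hours at 37 °C, then loaded with CCF4 dye for 2.5 hours. Beta-lactamase activity under the AP-1 element is read as a blue/green ratio.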
% is scaled to controls: 0 for no effect and ±100 for the full control effect.

Row | SMILES | activity change, negative = inhibition
1 | Cc1ccc(C2/C(=C(/O)c3ccc(OC(C)C)cc3)C(=O)C(=O)N2CCN2CCOCC2)cc1 (configuration not stated) | 0.482% (inactive)
2 | COC(=O)c1ccccc1N1C(=O)[C@@H]2C(c3ccc(Br)cc3)=NO[C@@H]2C1=O | 11.9% (inactive)
3 | CCCCOc1ccc(C(=O)Nc2ccc(N3CCN(C(C)=O)CC3)cc2)cc1 | -6.71% (inactive)
4 | CCOC(=O)CSc1nc(N(C)C)nc(N(C)C#N)n1 | 4.52% (inactive)
5 | CC(=O)c1c(C)c2c(n1CCN(C)C)CCCC2 | 123% [activator] (active)
6 | Oc1ccc(C=Nc2ccc3ncccc3c2)c(O)c1 | 26.2% (inactive)
7 | COC(=O)c1[nH]c(C)c(/C(O)=C2\C(=O)C(=O)N(CCN3CCOCC3)C2c2cccnc2)c1C (configuration not stated) | 0.561% (inactive)
8 | CCOC(=O)c1cc2c(=O)n3cccc(C)c3nc2n(Cc2cccnc2)c1=N | 13.7% (inactive)
9 | Cn1ncc2nnn(-c3ccccc3)c(=O)c21 | 3.86% (inactive)
10 | CCCOc1ccc(N2C(=O)CC(N(Cc3ccc(S(N)(=O)=O)cc3)C(=O)CC)C2=O)cc1 (configuration not stated) | -6.51% (inactive)
11 | CSc1nc2sc3c(c2c(=O)[nH]1)CCC(C)C3 (configuration not stated) | 7% (inactive)
12 | Clc1ccccc1-c1nn2c(-c3ccccn3)nnc2s1 | -2.63% (inactive)
13 | O=C1c2ccccc2S(=O)(=O)N1CC(O)COc1ccc(Cl)cc1 (configuration not stated) | -4.25% (inactive)
14 | Cc1ccc(-n2c(SCC(=O)NCc3ccco3)nc3nc4c(cc3c2=O)COC(C)(C)C4)cc1 | -7.85% (inactive)
15 | Clc1nc(-c2n[nH]nc2Cl)n[nH]1 | 14.2% (inactive)
16 | CCOC(=O)c1sc(-n2[nH]c(C)cc2=O)nc1C | -2.34% (inactive)
17 | O=C(NCc1ccccc1)/C(=N\O)c1ccccc1 | -2.22% (inactive)
18 | COc1cccc(/C(O)=C2/C(=O)C(=O)N(CCN(C)C)C2c2ccc(Br)cc2)c1 (configuration not stated) | -1.11% (inactive)
19 | CN=C1c2c(-c3ccccc3)c3cc(OC)ccc3n2CCN1C | 24.6% (inactive)
20 | Cc1[nH]nc2cn[nH]c12 | -10.4% (inactive)
21 | Cc1[nH]nc2c1C(CCc1ccccc1)C(C#N)=C(N)O2 (configuration not stated) | -6.35% (inactive)
22 | CC(=O)/C=C(\C)NCCNc1c(F)c(F)c(CO)c(F)c1F | -4.08% (inactive)

Assay: NFAT Signaling Pathway (AID 444);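 also: carbachol stimulus at about its EC50 of 1 µM final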
Conditions: Jurkat NFAT-bla M1, carbachol, beta-lactamase ratio, 5 h; at 17.2 µM (top of the series) unless noted
Method in brief: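 Jurkat cells carrying an NFAT-driven β-lactamase reporter and co-transfected muscarinic M1 receptor were treated with compound plus carbachol (1 uM final, an EC50 level) for 5 h at 37 °C. CCF4 loading followed for 1 h at RT; 460/530 nm ratio gave %activity.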

Row | SMILES | activity change, negative = inhibition
23 | CCOC(=O)c1c(C)[nH]sc1=S | -1.05% (inactive)
24 | CN1C(=O)N(c2ccccc2)C(Nc2nncs2)C1(C)C (configuration not stated) | -8.24% (inactive)
25 | Cc1cc2c(c(=O)n1Cc1cccnc1)C(c1ccccc1)C(C#N)=C(N)O2 (configuration not stated) | 3.75% (inactive)
26 | CC(NC(=O)Nc1cccnc1)(C(F)(F)F)C(F)(F)F | -11.5% (inactive)
27 | COc1ccc[nH]c1=O | -4.63% (inactive)
28 | Cc1c2c([n+]3n1CCC3)CC(C)(C)CC2=O | -9.27% (inactive)
29 | CC(=O)C1=C(O)C(=O)N(Cc2cccnc2)C1c1ccccc1Cl (configuration not stated) | 3.26% (inactive)
30 | O=C(NCCCn1ccnc1)C(Cc1ccccc1)N1C(=O)c2ccccc2C1=O (configuration not stated) | 7.45% (inactive)
31 | S=c1[nH]nc(-c2ccccc2)n1Cc1ccccc1 | -11.2% (inactive)
32 | CCOC(=O)c1c(CN2CCCCC2)oc2ccc(OC)cc12 | 14.1% (inactive)
33 | COC(=O)CC1=NC(=O)CS1 | -3.72% (inactive)
34 | c1ccc(OCc2nn3c(C4CCCCC4)nnc3s2)cc1 | 0.0415% (inactive)
35 | COc1ccc(C(=O)c2ccc(N3CCOCC3)cc2)c(OC)c1 | 13.3% (inactive)
36 | C/C(=N\O)c1c(C)c2ccccc2n1C | -14.1% (inactive)
37 | CC1(C)Cc2c(c(-c3ccccc3)nc3[nH][nH]c(=O)c23)CO1 | -1.86% (inactive)
38 | O=C1OC(Nc2ccc(Br)cn2)c2ccccc21 (configuration not stated) | 16.3% (inactive)
39 | Cc1nnc2n(-c3ccccc3)c(=O)c3c4c(sc3n12)COC(C(C)C)C4 (configuration not stated) | -28.2% (inactive)
40 | O=C1CC(c2ccccc2)n2nc(N3C(=O)c4ccccc4C3=O)nc2N1 (configuration not stated) | -10.6% (inactive)
41 | Cc1ccc(C2/C(=C(/O)c3ccc(OC(C)C)cc3)C(=O)C(=O)N2CCN2CCOCC2)cc1 (configuration not stated) | 10.1% (inactive)
42 | COC(=O)c1ccccc1N1C(=O)[C@@H]2C(c3ccc(Br)cc3)=NO[C@@H]2C1=O | 19.8% (inactive)

Row | SMILES | activity change, negative = inhibition
43 | CCCCOc1ccc(C(=O)Nc2ccc(N3CCN(C(C)=O)CC3)cc2)cc1 | 11.1% (inactive)
44 | CCOC(=O)CSc1nc(N(C)C)nc(N(C)C#N)n1 | -3.44% (inactive)
45 | CC(=O)c1c(C)c2c(n1CCN(C)C)CCCC2 | -7.5% (inactive)
46 | Oc1ccc(C=Nc2ccc3ncccc3c2)c(O)c1 | -26.8% (inactive)
47 | COC(=O)c1[nH]c(C)c(/C(O)=C2\C(=O)C(=O)N(CCN3CCOCC3)C2c2cccnc2)c1C (configuration not stated) | -7.81% (inactive)
48 | CCOC(=O)c1cc2c(=O)n3cccc(C)c3nc2n(Cc2cccnc2)c1=N | -26.5% (inactive)
49 | Cn1ncc2nnn(-c3ccccc3)c(=O)c21 | -4.96% (inactive)
50 | CCCOc1ccc(N2C(=O)CC(N(Cc3ccc(S(N)(=O)=O)cc3)C(=O)CC)C2=O)cc1 (configuration not stated) | 20.1% (inactive)
51 | CSc1nc2sc3c(c2c(=O)[nH]1)CCC(C)C3 (configuration not stated) | -2.6% (inactive)
52 | Clc1ccccc1-c1nn2c(-c3ccccn3)nnc2s1 | -11.1% (inactive)
53 | O=C1c2ccccc2S(=O)(=O)N1CC(O)COc1ccc(Cl)cc1 (configuration not stated) | -2.04% (inactive)
54 | Cc1ccc(-n2c(SCC(=O)NCc3ccco3)nc3nc4c(cc3c2=O)COC(C)(C)C4)cc1 | -16.8% (inactive)
55 | Clc1nc(-c2n[nH]nc2Cl)n[nH]1 | -2.11% (inactive)
56 | CCOC(=O)c1sc(-n2[nH]c(C)cc2=O)nc1C | 8.32% (inactive)
57 | O=C(NCc1ccccc1)/C(=N\O)c1ccccc1 | 12.4% (inactive)
58 | COc1cccc(/C(O)=C2/C(=O)C(=O)N(CCN(C)C)C2c2ccc(Br)cc2)c1 (configuration not stated) | 20.3% (inactive)
59 | CN=C1c2c(-c3ccccc3)c3cc(OC)ccc3n2CCN1C | -8.39% (inactive)
60 | Cc1[nH]nc2cn[nH]c12 | 6.17% (inactive)
61 | Cc1[nH]nc2c1C(CCc1ccccc1)C(C#N)=C(N)O2 (configuration not stated) | 10.3% (inactive)
62 | CC(=O)/C=C(\C)NCCNc1c(F)c(F)c(CO)c(F)c1F | 1.05% (inactive)
